Measured values reported in the supplement of paper PMC6522484.
± gives the standard deviation of the averaged measurements.

What was measured:
[1] = tested on: DLD1; experiment: cell viability (CellTiter-Glo) relative to plate median (fraction of plate median); higher = more viable cells; details: 10 µM, treatment time 24 h
Summary of the method: (§1)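 Reporter and viability luminescence were measured in colorectal cancer cells stably carrying lentiviral TCF/Wnt firefly luciferase reporters. The cells were exposed to kinase inhibitor library compounds at a final 10 µM for 24 h, starting 24 h after seeding in 384-well plates. Each well was normalised to the plate median (webcellHTS2, additive, no log transformation), and two independent replicates were averaged.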

[2] = tested on: HCT116; experiment: as above; details: 10 µM; treatment time 24 h; reporter: TCF4/Wnt
Summary of the method: as §1

[3] = tested on: SW480; experiment: as above; details: 10 µM; treatment time 24 h; reporter: 7TFP
Summary of the method: as §1

[4] = tested on: DLD1; experiment: TCF/Wnt firefly luciferase reporter signal relative to plate median (fraction of plate median); higher = higher Wnt reporter signal; details: 10 µM, treatment time 24 h
Summary of the method: as §1

[5] = tested on: HCT116; experiment: as above; details: 10 µM; treatment time 24 h; reporter: TCF4/Wnt
Summary of the method: as §1

[6] = tested on: SW480; experiment: as above; details: 10 µM; treatment time 24 h; reporter: 7TFP
Summary of the method: as §1

Question: Which cell viability ([1]; reporter: 7TFP) does the source give for CC(C)n1nc(-c2ccc3oc(N)nc3c2)c2c(N)ncnc21 here?
Answer: 0.832 ± 0.15

Question: And the cell viability ([1]; reporter: TCF4/Wnt)?
Answer: 0.916 ± 0.016

Question: What about the cell viability [2] of the same compound?
Answer: 0.624 ± 0.1

Question: What about the cell viability [3] of the same compound?
Answer: 1.04 ± 0.072

Question: And the “TCF/Wnt firefly luciferase reporter signal” value ([4]; reporter: 7TFP)?
Answer: 0.341 ± 0.062

Question: And the “TCF/Wnt firefly luciferase reporter signal” value ([4]; reporter: TCF4/Wnt)?
Answer: 0.509 ± 0.071

Question: And the “TCF/Wnt firefly luciferase reporter signal” value [5]?
Answer: 0.569 ± 0.26

Question: What about the “TCF/Wnt firefly luciferase reporter signal” value [6] of the same compound?
Answer: 0.704 ± 0.15

Question: What does the source list for CCOc1cc2ncc(C#N)c(Nc3ccc(OCc4ccccn4)c(Cl)c3)c2cc1NC(=O)/C=C/CN(C)C [Neratinib (HKI-272)]?
Answer: cell viability ([1]; reporter: 7TFP): 0.817 ± 0.03; cell viability ([1]; reporter: TCF4/Wnt): 0.877 ± 0.1; cell viability [2]: 0.982 ± 0.083; cell viability [3]: 0.541 ± 0.72; TCF/Wnt firefly luciferase reporter signal ([4]; reporter: 7TFP): 0.521 ± 0.3; TCF/Wnt firefly luciferase reporter signal ([4]; reporter: TCF4/Wnt): 0.763 ± 0.05; TCF/Wnt firefly luciferase reporter signal [5]: 0.53 ± 0.33; TCF/Wnt firefly luciferase reporter signal [6]: 0.508 ± 0.7

Question: Which results are given for COc1ccc2c(OCc3nnc4ccc(-c5ccccc5)nn34)ccnc2c1?
Answer: cell viability ([1]; reporter: 7TFP): 1.17 ± 0.05; cell viability ([1]; reporter: TCF4/Wnt): 1.06 ± 0.093; cell viability [2]: 1.11 ± 0.05; cell viability [3]: 0.909 ± 0.028; TCF/Wnt firefly luciferase reporter signal ([4]; reporter: 7TFP): 1.29 ± 0.028; TCF/Wnt firefly luciferase reporter signal ([4]; reporter: TCF4/Wnt): 1.27 ± 0.028; TCF/Wnt firefly luciferase reporter signal [5]: 1.26 ± 0.035; TCF/Wnt firefly luciferase reporter signal [6]: 1.16 ± 0.15

Question: Which results are given for CNC(=O)c1ccc(C)c(-n2c(C)cc(OCc3ccc(F)cc3F)c(Br)c2=O)c1?
Answer: cell viability ([1]; reporter: 7TFP): 1.07 ± 0.057; cell viability ([1]; reporter: TCF4/Wnt): 1.015 ± 0.0071; cell viability [2]: 1.05 ± 0.035; cell viability [3]: 0.868 ± 0.047; TCF/Wnt firefly luciferase reporter signal ([4]; reporter: 7TFP): 1.17 ± 0.24; TCF/Wnt firefly luciferase reporter signal ([4]; reporter: TCF4/Wnt): 1.02 ± 0.061; TCF/Wnt firefly luciferase reporter signal [5]: 0.81 ± 0.046; TCF/Wnt firefly luciferase reporter signal [6]: 1.02 ± 0.11

Question: For Cc1cc(Nc2cc(N3CCN(C)CC3)nc(/C=C/c3ccccc3)n2)n[nH]1, which cell viability ([1]; reporter: 7TFP) is on record?
Answer: 0.88 ± 0.03

Question: What about the cell viability ([1]; reporter: TCF4/Wnt) of the same compound?
Answer: 0.942 ± 0.061

Question: And the cell viability [2]?
Answer: 0.678 ± 0.019

Question: What about the cell viability [3] of the same compound?
Answer: 0.9085 ± 0.0035

Question: And the “TCF/Wnt firefly luciferase reporter signal” value ([4]; reporter: 7TFP)?
Answer: 1.06 ± 0.11

Question: And the “TCF/Wnt firefly luciferase reporter signal” value ([4]; reporter: TCF4/Wnt)?
Answer: 1.01 ± 0.21

Question: What about the “TCF/Wnt firefly luciferase reporter signal” value [5] of the same compound?
Answer: 1.23 ± 0.33

Question: And the “TCF/Wnt firefly luciferase reporter signal” value [6]?
Answer: 0.687 ± 0.28

Question: How did the cell viability ([1]; reporter: 7TFP) turn out when CN1CCN(c2ccc3nc(-c4c(N)c5c(F)cccc5[nH]c4=O)[nH]c3c2)CC1 [Dovitinib Dilactic acid (TKI258 Dilactic acid)] was run?
Answer: 0.857 ± 0.19

Question: And the cell viability ([1]; reporter: TCF4/Wnt)?
Answer: 0.956 ± 0.041

Question: And the cell viability [2]?
Answer: 0.967 ± 0.13

Question: What about the cell viability [3] of the same compound?
Answer: 1.17 ± 0.035

Question: And the “TCF/Wnt firefly luciferase reporter signal” value ([4]; reporter: 7TFP)?
Answer: 1.1 ± 0.099

Question: And the “TCF/Wnt firefly luciferase reporter signal” value ([4]; reporter: TCF4/Wnt)?
Answer: 1.16 ± 0.16

Question: What about the “TCF/Wnt firefly luciferase reporter signal” value [5] of the same compound?
Answer: 0.784 ± 0.52

Question: And the “TCF/Wnt firefly luciferase reporter signal” value [6]?
Answer: 1.09 ± 0.69

Question: How did the cell viability ([1]; reporter: 7TFP) turn out when NCC(=O)Nc1ccc(-n2nc(C(F)(F)F)cc2-c2ccc3c(ccc4ccccc43)c2)cc1 was run?
Answer: 0.883 ± 0.098

Question: What about the cell viability ([1]; reporter: TCF4/Wnt) of the same compound?
Answer: 0.998 ± 0.14

Question: What about the cell viability [2] of the same compound?
Answer: 0.833 ± 0.13

Question: And the cell viability [3]?
Answer: 0.678 ± 0.46

Question: And the “TCF/Wnt firefly luciferase reporter signal” value ([4]; reporter: 7TFP)?
Answer: 1.09 ± 0.085

Question: And the “TCF/Wnt firefly luciferase reporter signal” value ([4]; reporter: TCF4/Wnt)?
Answer: 1.31 ± 0.34

Question: And the “TCF/Wnt firefly luciferase reporter signal” value [5]?
Answer: 0.606 ± 0.18

Question: And the “TCF/Wnt firefly luciferase reporter signal” value [6]?
Answer: 1.3 ± 0.057

Question: Nc1nccc(Oc2ccc(NC(=O)c3c[nH]cc(-c4ccc(F)cc4)c3=O)cc2F)c1Cl was tested. Which cell viability ([1]; reporter: 7TFP) did it give?
Answer: 1.16 ± 0.22

Question: What about the cell viability ([1]; reporter: TCF4/Wnt) of the same compound?
Answer: 1.01 ± 0.069

Question: And the cell viability [2]?
Answer: 1.12 ± 0.2

Question: What about the cell viability [3] of the same compound?
Answer: 0.886 ± 0.018

Question: What about the “TCF/Wnt firefly luciferase reporter signal” value ([4]; reporter: 7TFP) of the same compound?
Answer: 1.07 ± 0.17

Question: What about the “TCF/Wnt firefly luciferase reporter signal” value ([4]; reporter: TCF4/Wnt) of the same compound?
Answer: 0.826 ± 0.016

Question: What about the “TCF/Wnt firefly luciferase reporter signal” value [5] of the same compound?
Answer: 0.766 ± 0.32

Question: And the “TCF/Wnt firefly luciferase reporter signal” value [6]?
Answer: 0.549 ± 0.27

Question: Which cell viability ([1]; reporter: 7TFP) does the source give for O=C1NC(=O)C(=Cc2ccc(-c3ccc(F)cc3)o2)S1 (stereo in doubt) here?
Answer: 1.08 ± 0.11

Question: And the cell viability ([1]; reporter: TCF4/Wnt)?
Answer: 1.11 ± 0.064

Question: And the cell viability [2]?
Answer: 1.09 ± 0.11

Question: And the cell viability [3]?
Answer: 0.937 ± 0.1

Question: And the “TCF/Wnt firefly luciferase reporter signal” value ([4]; reporter: 7TFP)?
Answer: 1.25 ± 0.021

Question: What about the “TCF/Wnt firefly luciferase reporter signal” value ([4]; reporter: TCF4/Wnt) of the same compound?
Answer: 1.55 ± 0.16

Question: What about the “TCF/Wnt firefly luciferase reporter signal” value [5] of the same compound?
Answer: 1.29 ± 0.38

Question: And the “TCF/Wnt firefly luciferase reporter signal” value [6]?
Answer: 1.1 ± 0.13

Question: Cc1cc2c(F)c(Oc3ncnn4cc(OC[C@@H](C)OC(=O)[C@H](C)N)c(C)c34)ccc2[nH]1 was tested. Which cell viability ([1]; reporter: 7TFP) did it give?
Answer: 1.06 ± 0.042

Question: What about the cell viability ([1]; reporter: TCF4/Wnt) of the same compound?
Answer: 0.938 ± 0.052

Question: What about the cell viability [2] of the same compound?
Answer: 0.981 ± 0.041

Question: And the cell viability [3]?
Answer: 1.23 ± 0.071

Question: What about the “TCF/Wnt firefly luciferase reporter signal” value ([4]; reporter: 7TFP) of the same compound?
Answer: 1.03 ± 0.11

Question: What about the “TCF/Wnt firefly luciferase reporter signal” value ([4]; reporter: TCF4/Wnt) of the same compound?
Answer: 1.135 ± 0.0071

Question: What about the “TCF/Wnt firefly luciferase reporter signal” value [5] of the same compound?
Answer: 0.852 ± 0.16

Question: And the “TCF/Wnt firefly luciferase reporter signal” value [6]?
Answer: 1.28 ± 0.099

Question: Nc1ncnc2c1c(-c1cnc3[nH]ccc3c1)nn2C1CCCC1 was tested. Which cell viability ([1]; reporter: 7TFP) did it give?
Answer: 0.8 ± 0.14

Question: And the cell viability ([1]; reporter: TCF4/Wnt)?
Answer: 0.862 ± 0.063

Question: What about the cell viability [2] of the same compound?
Answer: 0.489 ± 0.15

Question: What about the cell viability [3] of the same compound?
Answer: 0.967 ± 0.15

Question: And the “TCF/Wnt firefly luciferase reporter signal” value ([4]; reporter: 7TFP)?
Answer: 0.322 ± 0.033

Question: And the “TCF/Wnt firefly luciferase reporter signal” value ([4]; reporter: TCF4/Wnt)?
Answer: 0.51 ± 0.084

Question: And the “TCF/Wnt firefly luciferase reporter signal” value [5]?
Answer: 0.21 ± 0.035

Question: What about the “TCF/Wnt firefly luciferase reporter signal” value [6] of the same compound?
Answer: 0.562 ± 0.064
